High-throughput results: PubChem, several laboratories
EBV gp42 block: EBV gp42 inhibition. 220,000 compounds, 0.42% hits. Q1HVG2. Fluorescence polarization binding assay, mP read-out. inhibition, % (tested at 21.74 µM); in the data active = inhibition above about 50%
GLD-1 TGE inh: GLD-1-TGE RNA interaction inhibition (C. elegans) | Q17339 | purified GLD-1 + fluorescein TGE RNA, fluorescence polarization | inhibition, % at 5.96 µM | AID 2280 | 320,000 compounds, 0.44% hits;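 active = percent inhibition above a per-plate cutoff, the plate mean of test compounds plus 3 SD, cut at about 30% in these data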;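 also: 0% = DMSO wells with GLD-1 and probe and 100% = wells lacking GLD-1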
MEX-5 binding: C. elegans MEX-5 TCR-2 RNA binding activity. Q9XUB2. MEX-5/FITC-TCR2 RNA binding, fluorescence polarization; stronger effect = lower value. activity score (negative = inhibition of binding), % at 10 µM. 300,000 compounds, 0.38% hits. AID 1832;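 active = inhibition past about -25% in most replicates, and total fluorescence under double the plate's negative control median, limit read from the data; inconclusive = replicates evenly split on the limit, or fluorescence at least double controls; inactive = too little inhibition in most replicates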;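 also: 0% = DMSO and -100% = 5 µM competing unlabeled TCR2 RNA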
E coli Lon inh: E. coli protease La inhibition | P0A9M0 | purified E. coli Lon protease, fluorescence polarization | inhibition, % at 7.94 µM | 360,000 compounds, 0.42% hits | AID 602123; in the data active = inhibition above about 13%, passing the limit was not always enough;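 also: 0% = enzyme with probe and DMSO and 100% = no enzyme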
MCL1 BIM primary: MCL1-BIM-BH3 interaction inhibition (human). 320,000 compounds, 0.68% hits. AID 2057. inhibition, % at 10.9 µM. GST-MCL1 / FITC-Bim-BH3 fluorescence polarization. Q07820;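 active = inhibition above the mean inhibition of all tested compounds plus 3 SD, set per campaign, cut at about 40% in these data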;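 also: 0% = DMSO wells and 100% = unlabeled Bim-BH3 peptide control; higher means more loss of mP so more displacement of Bim peptide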
Target sequence (Q07820 whole entry, looked up): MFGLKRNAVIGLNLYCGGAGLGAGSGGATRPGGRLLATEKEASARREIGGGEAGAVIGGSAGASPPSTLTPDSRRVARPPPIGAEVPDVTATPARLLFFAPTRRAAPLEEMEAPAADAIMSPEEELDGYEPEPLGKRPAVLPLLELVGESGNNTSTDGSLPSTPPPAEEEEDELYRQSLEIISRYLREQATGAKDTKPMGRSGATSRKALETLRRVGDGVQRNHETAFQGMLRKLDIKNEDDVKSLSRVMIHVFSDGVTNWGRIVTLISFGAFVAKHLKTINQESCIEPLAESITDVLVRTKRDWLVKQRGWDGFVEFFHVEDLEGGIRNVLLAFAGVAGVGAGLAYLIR
Bcl-xL primary: blocks human Bcl-xL binding to Bim BH3 peptide | Q07817 | GST-Bcl-xL / FITC-Bim BH3 peptide fluorescence polarization | inhibition, % at 10.9 µM | 320,000 compounds, 0.7% hits | AID 2129;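 active = inhibition above the mean of all tested compounds plus 3 SD, cutoff set per campaign, cut at about 30% in these data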;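 also: 0% = DMSO wells and 100% = unlabeled Bim-BH3 peptide competitor; inhibitors lower millipolarization by displacing the labeled peptide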
Target sequence (Q07817 whole entry, looked up): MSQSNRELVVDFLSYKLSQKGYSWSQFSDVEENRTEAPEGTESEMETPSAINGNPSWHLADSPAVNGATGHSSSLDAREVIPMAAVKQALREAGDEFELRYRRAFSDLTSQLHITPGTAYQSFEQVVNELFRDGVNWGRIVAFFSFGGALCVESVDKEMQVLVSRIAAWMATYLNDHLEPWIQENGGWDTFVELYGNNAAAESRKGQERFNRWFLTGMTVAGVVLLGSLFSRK
BCLXL inh confirm: Bcl-xL (human) inhibition, MCL1 counter-screen confirmation. shares compounds with MCL1 BIM primary. GST-Bcl-xL / FITC-Bim BH3 peptide FP binding. inhibition, % at 10.9 µM. 1,700 compounds, 54% hits;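 active = inhibition above a cutoff equal to the mean inhibition of all tested compounds plus 3 SD, cut at about 30% in these data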;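 also: 0% = DMSO wells and 100% = unlabeled Bim BH3 control peptide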
MCL1 inh confirm: MCL1-BIM-BH3 interaction inhibition, confirmation. shares compounds with MCL1 BIM primary. GST-MCL1 / FITC-Bim-BH3 fluorescence polarization. inhibition, % at 10.9 µM. 1,700 compounds, 61% hits;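 active = inhibition above the average of all tested compounds plus 3 SD, cut at about 40% in these data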;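 also: 0% = DMSO wells and 100% = unlabeled Bim-BH3 control peptide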
Starred values were filed as active, the others as inactive; ? = inconclusive; / = not tested or not shown; + = active, no number. Only some compounds are listed: those with a hit (about 1.5% of all), similar ones and a draw of the others.

SMILES | EBV gp42 block | GLD-1 TGE inh | MEX-5 binding | E coli Lon inh | MCL1 BIM primary | Bcl-xL primary | BCLXL inh confirm | MCL1 inh confirm
CSc1nnc(N2C(=O)C(O)=C(C(=O)c3ccco3)C2c2ccccc2)s1 (stereo not drawn) | / | 54.3* | -39.8* | -2.3 | 53.5* | 54.0* | 54.2* | 69.6*
CC(C)(C)N1CC(c2nc3ccccc3n2Cc2ccc(Cl)cc2)CC1=O (stereo not drawn) | 4.8 | 2.0 | 0.9 | -2.1 | 3.0 | 2.0 | / | /
Cc1ccc2nc(-c3ccc(O)c(O)c3)cn2c1 | / | 9.4 | -48.3* | 9.5 | 40.0* | 22.6 | 60.6* | 82.3*
Cc1ccccc1CN(C)Cc1cc(=O)oc2c(C)c(C)ccc12 | / | -7.8 | 2.2 | -5.8 | 63.7* | 3.5 | 11.8 | 6.8
Cc1sc(NC(=O)c2ccco2)c(CN2CCC(C)CC2)c1C | 0.2 | 16.6 | -4.8 | 6.0 | 19.9 | 20.6 | / | /
COC(=O)c1ccccc1NC(=O)c1noc2c1CCC2 | 32.4 | 0.0 | -5.5 | -3.7 | 40.9* | 11.7 | 14.5 | 49.4*
O=C(NC1CCCCCC1)c1cc(-c2ccccn2)nc2ccccc12 | 5.1 | 8.8 | -0.7 | -1.1 | 2.4 | 2.1 | / | /
COc1ccccc1CNC(=O)c1cccc(S(=O)(=O)N2CCCC2)c1 | / | / | / | 8.4 | / | / | / | /
O=C(CCCN1C(=O)C(=Cc2ccc3c(c2)OCO3)SC1=S)Nc1ccc(C(=O)O)c(O)c1 | / | / | / | -16.0 | / | / | / | /
Cn1c(C(O)C(O)c2ccccc2)nc2ccccc21 (stereo not drawn) | -1.5 | -1.2 | 3.3 | 3.7 | -7.7 | -0.7 | / | /
Nc1ccc(O)c(-c2nc3ccccc3s2)c1 | 21.2 | 15.8 | -5.2 | -11.2 | 60.6* | 51.4* | 37.0* | 38.2
C=CCn1c(SCC(=O)N(C)CC(=O)Nc2ccc(C)cc2)nnc1-c1ccncc1 | / | -2.6 | / | -12.3 | / | / | / | /
CCn1c(SC(C)C(=O)O)nc2sc3c(c2c1=O)CCC3 (stereo not drawn) | 51.6* | 10.9 | / | -2.1 | 44.2* | 11.1 | 15.4 | 51.7*
O=C(CCN1C(=O)c2cccc3cccc(c23)C1=O)Nc1ccccc1 | 1.2 | 7.1 | -2.5 | -6.5 | -13.4 | -5.4 | / | /
CC(=O)N1CCN(c2nc(CC(C)C)c3c(c2C#N)CCC3)CC1 | 4.4 | 156.9* | -0.8 | 6.1 | + | 166.4* | 19.0 | 30.2
COCCN(C(=O)CSc1nnc(-c2ccccc2F)o1)c1c(N)n(Cc2ccccc2)c(=O)[nH]c1=O | / | / | / | -18.8 | / | / | / | /
Cn1cc(CN2CCC(C(=O)Nc3cccc(-c4cccc(F)c4)c3)CC2)cn1 | / | -2.6 | -2.0 | -2.0 | 81.8* | 4.5 | 7.8 | 13.0
COc1ccc(C(=O)NC(=S)Nc2cccnc2)cc1[N+](=O)[O-] | 8.8 | 1.1 | -1.5 | 1.8 | 41.6* | 27.2 | 21.9 | 19.1
Cc1cc(C(=O)COC(=O)c2ccc(Cl)c(S(N)(=O)=O)c2)c(C)n1C1CC1 | / | -1.4 | -1.5 | -7.8 | 1.6 | 2.4 | / | /
[O-][n+]1ccccc1/C=C/c1ccccc1 | / | 1.4 | 1.9 | -7.8 | 7.3 | 2.8 | / | /
CCOC(=O)C1Nc2ccc(C)cc2C2C=CCC12 (stereo not drawn) | / | 8.5 | -2.0 | 1.7 | 50.8* | 23.3 | 4.0 | 3.0
CC(C)(C)NC(=O)NC(=O)CN1CCCc2ccccc21 | -1.8 | 6.1 | / | -29.9 | 84.5* | 76.9* | 10.8 | 12.7
Oc1ccc(-c2nc3ccccc3s2)c(O)c1 | -10.4 | 5.5 | 1.2 | -4.8 | 6.4 | -3.1 | / | /
CCN(Cc1cc(=O)n2ccsc2n1)c1cccc2ccccc12 | 17.2 | 4.3 | -3.0 | 2.6 | 18.4 | 15.8 | / | /
C=CCNS(=O)(=O)c1cccc2cc(C(=O)O)c(O)cc12 | -1.3 | 9.2 | -3.5 | 8.4 | 97.3* | 13.7 | 30.2 | 39.0
SMILES | EBV gp42 block | GLD-1 TGE inh | MEX-5 binding | E coli Lon inh | MCL1 BIM primary | Bcl-xL primary | BCLXL inh confirm | MCL1 inh confirm
O=C(NCc1ccccc1)c1cc(C2COCCN2C(=O)CCc2ccccc2)on1 (stereo not drawn) | / | / | / | -10.5 | / | / | / | /
N#C/C(=C\c1ccc(-c2ccc(F)cc2)o1)C(=O)Nc1nc(-c2cccs2)cs1 | 12.1 | 9.1 | -0.5 | 1.2 | 41.4* | 27.4 | 45.4* | 73.1*
O=C(N/N=C/c1cccc(F)c1)c1cc(-c2ccco2)nc2ccccc12 | 65.7* | 3.9 | -1.3 | -8.4 | 73.6* | 16.3 | 24.4 | 63.6*
CCCCOc1nc2ccccc2nc1C(C#N)S(=O)(=O)c1ccccc1 (stereo not drawn) | -7.4 | 2.0 | -0.8 | -16.1 | -1.3 | 3.0 | / | /
O=C(O)c1ccc(N2C(=O)/C(=C/C=C/c3ccccc3)SC2=S)cc1 | -8.6 | -0.3 | -2.7 | -5.6 | 40.2* | 16.2 | 5.8 | 14.4
COc1ccc(OC)c2nc3c(cc12)CCC3 | / | 32.5* | 2.5 | -5.2 | 52.9* | 52.5* | 9.6 | 5.2
Cc1ccc(C)c(C(=O)CCC(=O)OCn2nnc3ccccc3c2=O)c1 | / | -2.8 | / | 1.6 | 85.3* | 1.8 | 11.7 | 9.3
Cc1ccc(S(=O)(=O)N(C(=O)c2ccco2)c2cc3sc(=O)oc3c3ccccc23)cc1 | -8.6 | 0.1 | -3.5 | -5.6 | 43.6* | 14.2 | 14.6 | 10.4
COc1cccc2c1C(=O)c1c(O)c3c(c(O)c1C2=O)C[C@@](O)(C(=O)CO)C[C@@H]3O[C@H]1C[C@H](N)[C@@H](O)[C@H](C)O1 | / | + | ? | + | + | + | + | +
COc1ccccc1-c1coc2c(CN3CCN(CCO)CC3)c(O)ccc2c1=O | / | 4.7 | -0.5 | -2.4 | 2.0 | 3.7 | / | /
CCOc1cccc(/C=C(/C#N)c2nc3ccccc3[nH]2)c1OCC(=O)O | / | 8.4 | -2.7 | -14.9 | 6.6 | 2.5 | / | /
O=C1COc2ccc(C(=O)COC(=O)/C=C/c3ccc(Br)o3)cc2N1 | / | -6.0 | 6.4 | -24.4 | 72.9* | 14.0 | 4.2 | 50.7*
Cc1ccc(-c2nn(-c3ccccc3)cc2C(=O)Nc2cccc(S(=O)(=O)NC3=NCCC3)c2)cc1 | / | / | / | -1.2 | / | / | / | /
c1c2c(cc3sc(N4CCOCC4)nc13)OCCO2 | -10.7 | 0.6 | -0.5 | 3.8 | 1.6 | 0.9 | / | /
CNC(=O)c1c(N)sc2c1CCCCC2 | 7.8 | 35.5* | -8.7 | / | 71.6* | 55.6* | 43.8* | 51.9*
CCOC(=O)C[C@H]1c2ccc(C(F)(F)F)cc2S(=O)(=O)N1c1cccc(OC)c1 | / | 0.0 | 1.1 | 10.9 | 41.0* | 7.3 | -5.4 | 42.8*
Cc1ccc(C=C2C(Cl)=C(Cl)C(Cl)=C2Cl)cc1 | -11.2 | -3.9 | -8.1 | / | 68.7* | 28.3 | 23.3 | 30.2
